The supplement of paper PMC10338343
± gives the standard deviation.

The sequences below were run on EfPiwi piRISC loaded with L1MC piRNA (26 nt) (assay: pre-steady-state target cleavage rate (min^-1); auxiliary factor: 500 nM Ephydatia muelleri Gtsf1; guide: L1MC piRNA 5'p-UAACUAAAUACUAUGCAAGCUGUAGG; MIWI and MILI are mouse PIWI proteins and EfPiwi is from a freshwater sponge; tags in brackets are library labels; higher = faster piRNA-guided slicing of the target).
In short: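 In this Cleave-'n-Seq assay, uncleaved targets were sequenced and normalised to depth and to weakly complementary targets. They came from a transcribed, DNA-blocked target RNA library […] mixed with 1 nM active affinity-purified piRISC carrying one synthetic guide, with or without 500 nM GTSF1 partner protein, in HEPES–potassium acetate buffer at 33 °C for 0–8 or 0–960 min. After three trials were pooled and k3 was capped at 0.0001 min^-1, the pre-steady-state cleavage rate was obtained from a burst-and-steady-state fit.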

Row | Sequence | pre-steady-state target cleavage rate
1 | UCCUGGAUCAGGAUGCAUAGUAUUUAGUUA | 0.0121 ± 0.0027
2 | UCCUGGUCAGCUUGCAUAGUAUUUAGUUA | 0.14 ± 0.027
3 | UCCUGCUUCAGCUUGCAUACUAUUUAGUUA | 0.00801 ± 0.0025
4 | UCCUCCUACAGCUAGCAUAGUAUUUAGUUA | 0.0119 ± 0.0038
5 | UCCUGCUACGAGCUUGCAUAGUAUUUAGUUA | 0.00866 ± 0.0022
6 | UCCUGGAUGAGCUAGCAUAGUAUUUAGUUA | 0.00597 ± 0.002
7 | UCCUCCUACAGGUUGCAUAGUAUUUAGUAA | 0.00547 ± 0.0022
8 | UCCUCCUACAAGCUUGCAUAGUAUUUAGUUA | 0.0104 ± 0.0039
9 | UCCUGGUACAGCUUGCAUAGUAUUUAGUUC [g2:g24:cont:t1C] | 0.0096 ± 0.0039
10 | UCCUGGUACAGCAUGCAUACUAUUUAGUUA | 0.00483 ± 0.0019
11 | UCCUCCUACAUGCUUGCAUAGUAUUUAGUUA | 0.00449 ± 0.0018
12 | UCCUGGAUCAGCUUGCAUAGUAUUUAGUUA [g2:g22:cont:t1A] | 0.0886 ± 0.017
13 | UCCUCCUACAGCUAGCAUACUAUUUAGUUA | 0.00634 ± 0.002
14 | UCCUGCAACAGCUAGCAUAGUAUUUAGUUA | 0.0145 ± 0.004
15 | UCCUGGAACAGCUUUGCAUAGUAUUUAGUUA | 0.0309 ± 0.0082
16 | UCCUGGAACAGCUUGCAUAGUAUAUAGUUA | 0.00501 ± 0.0025
17 | UCCUGCUACAGCUUGCAUUGUAUUUACUUA | 0.00271 ± 0.0027
18 | UCCUGGAUGAGCUAGCAUAGUUUUUAGUUA | 0.00278 ± 0.0027
19 | UCCUGCUACUGCUUGCUUAGUAUUUAGUUA | 0.0076 ± 0.0022
20 | UCCUGCUACAGGUUGCAAAGUAUUUAGUUA | 0.0385 ± 0.0096

Row | Sequence | pre-steady-state target cleavage rate
21 | UCCUCCAACACCUUGCAUAGUAUUUAGUUA | 0.00954 ± 0.0038
22 | UCCUGGAUCGCUUGCAUAGUAUUUAGUUA | 0.065 ± 0.011
23 | UCCUGGAACAGCUUGCAAAGUAAUUAGUUA | 0.00403 ± 0.002
24 | UCCUGCUACAGCAUGCAUAGUAUUAAGUUA | 0.00828 ± 0.0024
25 | UCCUGGAUGUGCUUGCAUAGUUUUUAGUUA | 0.00538 ± 0.0024
26 | UCCUGGAUCAGCUUGCAUAGUAUUUGGUUA | 0.00498 ± 0.002
27 | UCCUGGAUGAGCUUUGCAUAGUAUUUAGUUA | 0.0107 ± 0.0037
28 | UCCUGCUACAGCUCGCAUAGUAUUUAGUUA | 0.0122 ± 0.0028
29 | UCCUGGAUGUGCUUGCAUAGUAUUUAGUAA | 0.00442 ± 0.002
30 | UCCUGGAUGUGCUUACAUAGUAUUUAGUUA | 0.0113 ± 0.0041
31 | UCCUGGAACAGCUAGCUUAGUAUUUAGUUA | 0.00846 ± 0.0037
32 | UCCUGGUACAGCUUGCAUAGUAUUUAGUGA | 0.00447 ± 0.0018
33 | UCCUGGUACAGCUUGCAUAGUAUUUAGUA | 0.00657 ± 0.0033
34 | UCCUGCUACAGCUUGCACAGUAUUUAGUUA | 0.0133 ± 0.0041
35 | UCCUGGAACAGCUUGCAUAGUAUUUAGUAA | 0.00976 ± 0.0038
36 | UCCUCCUAGUGCUUGCAUAGUAUUUAGUUA | 0.00928 ± 0.0031
37 | UCCUUCUACAGCUUGCAUAGUAUUUAGUUA | 0.119 ± 0.035
38 | UCCUGGAACAGCCUGCAUAGUAUUUAGUUA | 0.0144 ± 0.0045
39 | UCCUGGAACAGCUUGUCAUAGUAUUUAGUUA | 0.0277 ± 0.0088
40 | UCCUCCAAGAGCUUGCAUAGUAUUUAGUUA | 0.0523 ± 0.014
